Screens (PubChem)
proKLK7 act = activators of human kallikrein-7 zymogen. purified proKLK7, EDANS-DABCYL substrate fluorescence; 100% is mature enzyme control, 0% vehicle. AID 652039. activation, % at 7 µM. 0.9% of 370,000 active;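 active means activation above the mean of all tested compounds plus 3 SD, computed per campaign excluding outliers beyond control limits, cut at about 13% in these data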
ADAM17 inh = ADAM17 inhibition, QFRET primary screen. P78536. recombinant ADAM17, EDANS/DABCYL FRET peptide cleavage. inhibition, % at 6.95 µM. 0.83% of 370,000 active;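 active means inhibition above the mean of compounds lying between control limits plus 3 SD, set per campaign, cut at about 8.5% in these data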;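 further: 0% = DMSO-only wells as the low control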
NR3A LBD binder = NR3A (human) ligand-binding domain modulation; NR3A LBD differential scanning fluorimetry, Tm shift; 0% = protein alone, 100% = glycine-bound protein; Tm shift relative to glycine control, % at 25 µM; 2.5% of 340,000 active; AID 1259313;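 active means melting temperature shift of at least 10% of the positive control shift, at one fixed dose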
rCAG RNA binder = r(CAG) repeat RNA binding; TO-PRO-1 dye displacement fluorescence; inhibition, % at 3 µM; 1.3% of 370,000 active; AID 651821;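 active means inhibition above the plate cutoff, the mean of all test compounds on that plate plus 3 SD, cut at about 35% in these data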;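 further: 0% = DMSO alone and 100% = 100 µM mitoxantrone as full dye displacement; higher means more dye released from RNA so lower well fluorescence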
ADAM10 inh = inhibits human ADAM10; O14672; recombinant ADAM10, EDANS/DABCYL FRET peptide cleavage, 3 h; inhibition, % at 7 µM; 0.62% of 370,000 active;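 active means inhibition above a per-campaign cutoff equal to the mean of compounds falling between control-based bounds plus 3 SD, cut at about 20% in these data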;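 further: 0% = DMSO wells while the 100% control is not disclosed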
Target sequence (O14672 214-748 limits assumed): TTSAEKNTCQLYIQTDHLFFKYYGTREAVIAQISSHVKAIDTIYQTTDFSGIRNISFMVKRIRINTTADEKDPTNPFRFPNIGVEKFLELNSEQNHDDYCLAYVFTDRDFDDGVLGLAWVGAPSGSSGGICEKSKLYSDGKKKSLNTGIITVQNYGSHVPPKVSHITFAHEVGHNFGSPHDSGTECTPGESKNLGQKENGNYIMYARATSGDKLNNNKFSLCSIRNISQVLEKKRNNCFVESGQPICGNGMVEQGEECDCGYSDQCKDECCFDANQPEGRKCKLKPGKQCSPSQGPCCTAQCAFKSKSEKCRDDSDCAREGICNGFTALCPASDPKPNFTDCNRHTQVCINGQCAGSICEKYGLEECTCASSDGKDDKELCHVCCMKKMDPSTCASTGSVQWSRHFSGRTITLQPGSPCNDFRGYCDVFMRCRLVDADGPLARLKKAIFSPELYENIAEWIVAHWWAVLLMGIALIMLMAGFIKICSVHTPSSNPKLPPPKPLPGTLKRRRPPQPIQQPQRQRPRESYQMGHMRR
AHR activator = human AHR activation; P35869; AHR-responsive luciferase reporter cells, luminescence; activation, % at 5 µM; 2.5% of 320,000 active; AID 2796; in the data active means activation above about 47%;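 further: 0% = vehicle wells and 100% = reference agonist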
ADAM10 confirm = confirmation of inhibitors of human ADAM10. ADAM10 QFRET peptide cleavage, EDANS fluorescence. 1% of 2,100 active. inhibition, % at 6.95 µM. shares compounds with ADAM10 inh;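 active means inhibition above about 20% chosen separately for each screening run, limit read from the data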;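 further: 0% = DMSO wells and 100% = marimastat wells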
ADAM17 ctr = inhibits human ADAM17 in ADAM10 exosite counter-screen | AID 743214 | 0.5% of 2,100 active | shares compounds with ADAM10 inh | ADAM17 QFRET peptide cleavage, EDANS fluorescence | inhibition, % at 6.95 µM;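 active means mean triplicate inhibition above the solvent-only control wells' mean plus 3 SD, cut at about 12% in these data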;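 further: 0% = DMSO wells and 100% = marimastat wells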
* marks the source's active call; other numbers are inactive results; i = inactive; . = not tested or not shown. This is a sample that favours compounds with a hit; in the whole collection about 7% have one here.

SMILES | proKLK7 act | ADAM17 inh | NR3A LBD binder | rCAG RNA binder | ADAM10 inh | AHR activator | ADAM10 confirm | ADAM17 ctr
O=C1OCCC1Sc1nc2ccccc2c(=O)n1Cc1ccccc1 (centres undefined) | 1 | -2 | 0 | -4 | 2 | -2 | . | .
COc1cc(/C=C(/C#N)c2nc3ccccc3[nH]2)ccc1OCC(=O)Nc1ccccc1C | -3 | -6 | -1 | 5 | -12 | 7 | . | .
CCOC(=O)c1c(NC(=O)CSc2n[nH]c(-c3ccco3)n2)sc(C)c1C | 0 | 4 | -10 | 24 | 22* | 3 | 0 | 0
O=C(Oc1cccc(NC(=O)c2ccco2)c1)c1ccc(Br)c(S(=O)(=O)N2CCCCC2)c1 | 1 | 13* | -1 | 16 | 28* | 1 | 3 | 1
O=C(CSc1nc2ccccc2s1)Nc1cc(C(=O)O)cc(C(=O)O)c1 | 0 | -3 | 0 | 11 | -8 | 6 | . | .
O=C(Nc1ccc(OC(F)F)c(Cl)c1)C(c1ccccc1)c1ccccc1 | 0 | 14* | 21* | 4 | 28* | 2 | 7 | 4
CSc1ccccc1NC(=O)CN(c1cc(C)cc(C)c1)S(C)(=O)=O | -1 | -2 | -1 | -2 | 0 | 12 | . | .
COC(=O)c1ccc(CSc2nc3ccccc3c(=O)n2-c2ccccc2)o1 | 0 | 4 | 1 | 6 | 20* | -1 | 4 | 1
O=C(Nc1ccccc1)Nc1nc2ncccn2c1-c1ccc(C(F)(F)F)cc1 | 1 | -89 | . | 4 | -302 | . | . | .
COC(=O)[C@H]1[C@@H](O)[C@@]2(O)c3c(OC)cc(OC)cc3O[C@@]2(c2ccc(OC)cc2)[C@@H]1c1ccc(F)cc1 | 0 | -2 | . | 0 | -3 | . | . | .
CCCn1c(NC(=O)c2ccccc2)nc(Cc2ccccc2)c1Cc1ccccc1 | -3 | 2 | . | 6 | -2 | . | . | .
c1ccc2c(c1)COc1c3ncccc3nn1-2 | 3 | -106 | . | 1 | -415 | . | . | .
CC(NC(=O)C(NC(=O)OCc1ccccc1)C(C)O)C(=O)OCc1ccccc1 (centres undefined) | 0 | 0 | . | 2 | -1 | . | . | .
CC(C)(C)S(=O)N1Cc2cc(C(=O)N[C@@H]3CCN(Cc4ccccc4)C3)nc(-c3cccc(-c4cc5ccccc5o4)c3)c2[C@@H]1CCO (some centres undefined) | -1 | 6 | . | 13 | 20* | . | 18 | 9
COc1ccccc1NC(=O)Cc1csc(NC(=S)Nc2ccccc2)n1 | -1 | 3 | 11* | 21 | 21* | 11 | 6 | 2
O=C(c1cccc(Cl)c1)N1CCC(=O)N([C@H](COCc2cccc(Cl)c2)Cc2ccccc2)CC1 | 0 | 7 | . | 4 | 20* | . | 4 | 1
CN1C(=O)c2cc(NS(=O)(=O)c3ccc(F)cc3)ccc2OC[C@H]2O[C@@H](CC(=O)NCC(F)(F)F)CC[C@@H]21 | 0 | -18 | . | 1 | 26* | . | 13 | 3
Cc1cc(OCc2nn[nH]n2)c2c(C)c(CC(=O)O)c(=O)oc2c1 | 12 | -234 | 1 | 2 | i | 3 | . | .
CC(=NNC(=S)N(Cc1ccccn1)Cc1ccccn1)c1cnccn1 | 1 | -7 | 1 | 3 | -15 | . | . | .
CCN(c1ccc(NC(=O)COC(=O)CCc2cc(OC)c(OC)c(OC)c2)cc1)C(C)C | 0 | 0 | -2 | -4 | 21* | . | 1 | 0
COc1cc(Sc2ccc(C)cc2)c(OC)cc1N | 0 | -1 | 0 | 3 | 30* | 3 | 2 | 1
CC(C)(C)c1ccc(CC(=O)N2CCC2(C)C(=O)NS(=O)(=O)c2ccccc2)cc1 (centres undefined) | 0 | -4 | . | 25 | -12 | . | . | .
Cc1ccc(S(=O)(=O)N2CCC(=O)N2)cc1 | 0 | 0 | 0 | 3 | 28* | 0 | 12 | 1
CN(C)c1ccc(C(CNS(=O)(=O)c2ccc(F)cc2)c2c[nH]c3ccccc23)cc1 (centres undefined) | 0 | 7 | 16* | 10 | 22* | 57* | 13 | 3
Cc1ccccc1OCC(=O)Nc1ccc(C(N)=O)cc1 | 0 | 5 | -12 | 0 | 6 | 4 | . | .
SMILES | proKLK7 act | ADAM17 inh | NR3A LBD binder | rCAG RNA binder | ADAM10 inh | AHR activator | ADAM10 confirm | ADAM17 ctr
COC(=O)c1ccc2nc(-c3cccc(Cl)c3)c(Cc3ccccc3C(F)(F)F)n2c1 | 0 | -7 | . | 4 | -17 | . | . | .
O=C(c1ccc(C#Cc2ccccc2)cc1)N1CCC(O)CC1 | 0 | -1 | . | -1 | -1 | . | . | .
C=CC[C@]12C[C@@]3(O[C@H](c4ccc(C(F)(F)F)cc4)N=C3C[C@H](c3ccc(OC)cc3)[C@H]1C)N(Cc1ccncc1)C2=O | 0 | -1 | . | 4 | -3 | . | . | .
FC(F)Sc1ccc(NC(=S)NCC2CCCCC2)cc1 | 0 | 7 | 31* | 4 | 31* | 7 | 2 | 1
Nn1c(SCC(=O)Nc2ccc(N3CCOCC3)cc2)nnc1-c1cccc(F)c1 | 0 | 1 | 0 | 2 | -10 | 5 | . | .
O=C(N1CCOCC1)N1CC[C@H]2[C@H](CCCN2Cc2ccccc2)C1 | 0 | -4 | . | 0 | -2 | . | . | .
O=C(N/N=C/c1cn(-c2cccs2)nc1-c1ccccc1)c1ccccc1Cl | -4 | 8 | 14* | 13 | 20* | 6 | 14 | 5
Cc1cc(C)n(CC(O)Cn2c3ccc(Br)cc3c3cc(Br)ccc32)c(=O)n1 (centres undefined) | 0 | 8 | 7 | 6 | 20* | 2 | 6 | 2
CCOc1cccc(C(=O)Nc2ccc(N(CC)CC)cc2)c1 | 1 | -2 | -2 | -6 | 27* | 7 | 2 | 1
Cn1c(NCc2cc(Br)ccc2O)nc2ccccc21 | 0 | 5 | -12 | 4 | 21* | -2 | 1 | 0
CCC(=O)OCCCN1C(=O)CCC12CCC(C)CC2 (centres undefined) | 0 | 0 | . | 3 | 3 | . | . | .
CC(=O)Oc1cccc(Nc2ncnc3ccccc23)c1 | 0 | 0 | 2 | -1 | 83* | 2 | 2 | 0
